“And” between values parts separate entries of the source, which are not always exact repeats. Equal values may be shown once. Results filed as inconclusive are left out. Entries that show only a call come without a potency. The source made the active and inactive calls. Calls follow the shape of the dose curve; as a rule, active = well fitted activation curve with a large enough effect in the repeat runs; inconclusive = weak or mixed curves; inactive = no such curve, though single readings can be large or run the other way.

Potency data for 40 molecules are collected here from PubChem BioAssay (Tox21).
Potency is read from the fitted curve at half-maximal effect.

The nature of the assay: qHTS assay for small molecules that induce genotoxicity in human embryonic kidney cells expressing luciferase-tagged ATAD5 (AID 651632). Also: nearly all actives have a fitted effect of over 15% in size. Conditions: HEK293T ATAD5-luciferase induction, 16 h; series mostly up to 83.3 µM. The text has this: U.S. Tox21 Program National Center for Advancing Translational Sciences [NCATS] NIH Chemical Genomics Center [NCGC] U.S. Environmental Protection Agency [EPA] National Institutes of Environmental Health Sciences [NIEHS] National Toxicology Program [NTP] U.S. Food and Drug Administration [FDA] Tox21 Assay Overview: As cancer cells divide rapidly and during every cell division they need to duplicate their genome by DNA replication. The failure to do so results in the cancer cell death. Based on this concept, many chemotherapeutic agents were developed but have limitations such as low efficacy and severe side effects etc. A new cell based assay was developed to find the compounds that effectively block DNA replication either by directly damaging DNA or by inhibiting other cellular mechanisms. Enhanced Level of Genome Instability Gene 1 (ELG1; human ATAD5) protein levels increase in response to various types of DNA damage. Using a luciferase reporter-gene tagged with ATAD5, a cell-based assay [developed by Kyungjae Myung, NHGRI, NIH] was used to measure the induction of ATAD5 in human embryonic kidney cells (HEK293T). So, increase in luciferase activity can be used to identify the compounds that cause genetic stress.
Tox21 Assay Protocol Summary: For genotoxicity screening, 2,000 cells in 5 uL/well were dispensed into white, solid-bottom 1536-well plates using a Multidrop Combi (Thermo Scientific) dispenser. Following transfer of 23 nL compound or DMSO vehicle by a pin tool, the plates were incubated 16 hr at 37C and 5% CO2. 5 ul Amplite (AAT Bioquest, Inc.) was then added to each plate and following 30 min incubation at room temperature, luciferase activity was quantified on a ViewLux CCD-based plate reader.
A general note: In qHTS, concentration-response curves come from the screen itself.
For the molecule `Cc1cccc(C(=O)O)c1`, the Potency entry was “inactive”.
In the case of `CCCC(=O)O`, the Potency entry is “inactive”.
`CCCCC/C=C/C=C/C=O`: the Potency entry is “inactive”.
`CCCCOCCOCCO`: the Potency entry was “inactive”.
The value for `C=C(C)C1CC=C(C)CC1` (stereo not given) was “inactive”; that for `OC[C@H]1O[C@@H]2O[C@H]3[C@H](O)[C@@H](O)[C@@H](O[C@H]4[C@H](O)[C@@H](O)[C@@H](O[C@H]5[C@H](O)[C@@H](O)[C@@H](O[C@H]6[C@H](O)[C@@H](O)[C@@H](O[C@H]7[C@H](O)[C@@H](O)[C@@H](O[C@H]8[C@H](O)[C@@H](O)[C@@H](O[C@H]1[C@H](O)[C@H]2O)O[C@@H]8CO)O[C@@H]7CO)O[C@@H]6CO)O[C@@H]5CO)O[C@@H]4CO)O[C@@H]3CO` was “inactive”; that for `NC=O` was “inactive”.
To `Nc1ncnc2nc[nH]c12` belongs “inactive”.
To `Oc1ccc(O)cc1` belongs “inactive”.
In the case of `CCOC(=O)C(C#N)=C(c1ccccc1)c1ccccc1`, the Potency entry was “inactive”.
For the molecule `O=CCc1ccccc1`, the Potency entry is “inactive”.
For the molecule `c1ccc2c(c1)Oc1ccccc1S2`, the Potency result is “inactive”.
The value for `CCCCOCCOCCOCCO` was “inactive”; that for `CCC(C)c1ccccc1O` (stereo not given) was “inactive”.
The value for `CCC(C)OC(=O)c1ccc(O)cc1` (stereo not given) was “inactive”; that for `Brc1cc(Oc2cc(Br)c(Br)c(Br)c2Br)c(Br)c(Br)c1Br` was “inactive”; that for `CN(C)c1nc(N(C)C)nc(N(C)C)n1` was “inactive”.
With `CN(C)CCN(Cc1cccs1)c1ccccn1`, the Potency result was “inactive”.
The value for `OCCO` was “inactive”.
Turning to `COc1c(Cl)c(Cl)c(Cl)c(Cl)c1Cl`, the Potency result is “inactive”.
The value for `c1ccc2sc(SSN3CCOCC3)nc2c1` was “inactive”; that for `CCCCc1oc2ccccc2c1C(=O)c1cc(I)c(OCCN(CC)CC)c(I)c1` was “inactive”.
The value for `CC1=CC2C3CC(C=C3C)C2C1` (stereo not given) was “inactive”; that for `CCCCC(CC)COP(=O)(OCC(CC)CCCC)OCC(CC)CCCC` (stereo not given) was “inactive”; that for `c1cc(-c2ccncc2)ccn1` was “inactive”.
`CCC(C)CO` (stereo not given): the Potency result is “inactive”.
Turning to `C/C=C/C(=O)O`, the Potency result is “inactive”.
Consider `Cc1c(C(N)=O)cc([N+](=O)[O-])cc1[N+](=O)[O-]`, for which the Potency entry was “inactive”.
Regarding `c1ccc2c(c1)c1cccc3ccc4cccc2c4c31`, the Potency result is “inactive”.
Take `CC(=O)Oc1ccccc1C(=O)Nc1ncc([N+](=O)[O-])s1`: the Potency is 1.33 µM (active).
The value for `Nc1ccc(S(=O)(=O)Nc2cnc3ccccc3n2)cc1` was “inactive”.
For the molecule `COc1ccc(C(=O)CC(=O)c2ccc(C(C)(C)C)cc2)cc1`, the Potency result is “inactive”.
The value for `C=CC(C)(CCC=C(C)C)OC(C)=O` (stereo not given) was “inactive”.
In the case of `Cc1ccc(C(=O)c2cc(O)c(O)c([N+](=O)[O-])c2)cc1`, the Potency entry is “inactive”.
In the case of `O=[N+]([O-])c1ccc2c(c1)Cc1ccccc1-2`, the Potency result is “inactive”.
`CCOCCOCCO`: the Potency result is “inactive”.
With `O=C(c1ccccc1)c1ccccc1O`, the Potency entry is “inactive”.
On to `COc1ccc(OC)c(C(O)CNC(=O)CN)c1` (stereo not given), for which the Potency entry was “inactive”.
As to `OC(CCl)CCl`, the Potency entry is “inactive”.
For `CC(C)Oc1ccc2c(=O)c(-c3ccccc3)coc2c1`, the Potency is 1.19 µM (active) and 2.66 µM (active).
